# Test results from PubChem BioAssay (EPA / NIEHS).
# Inconclusive results are not listed. The source made the active and inactive calls. The calls were made as follows: active = hit-call score of the fitted dose curve at least 0.9, where 1 is the maximum; inconclusive = response in the unintended direction; inactive = score below 0.9.
# Biological target: human Caspase 5 (CASP5), CASP5 (gene 838) (UniProt P51878)
# Experiment: NVS_ENZ_hCASP5: NovaScreen (NVS) Enzymatic Assay for human Caspase 5 (CASP5) (AID 2283137)
# Method in brief: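 Cell-free protease assay with bacterially expressed CASP5 and a fluorescent substrate, measured at 2 h. Values fitted relative to DMSO as baseline, from concentration-response series topping at 50 uM.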
# human Caspase 5 (CASP5), CASP5 (gene 838), sequence (P51878 whole entry, looked up): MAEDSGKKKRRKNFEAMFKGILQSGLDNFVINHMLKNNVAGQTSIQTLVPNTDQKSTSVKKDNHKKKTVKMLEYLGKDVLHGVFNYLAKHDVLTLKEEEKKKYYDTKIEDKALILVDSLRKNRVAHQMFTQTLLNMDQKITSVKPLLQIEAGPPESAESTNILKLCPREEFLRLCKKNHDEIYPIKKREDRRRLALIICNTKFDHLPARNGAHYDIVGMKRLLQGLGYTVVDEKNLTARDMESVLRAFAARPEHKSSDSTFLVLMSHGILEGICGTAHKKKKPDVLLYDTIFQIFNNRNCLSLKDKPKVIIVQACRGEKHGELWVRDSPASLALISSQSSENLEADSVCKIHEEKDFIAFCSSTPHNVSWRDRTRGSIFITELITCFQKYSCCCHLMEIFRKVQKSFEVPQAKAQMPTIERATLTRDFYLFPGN
Structure (SMILES),outcome,AC50
CCN(Cc1cccnc1)C(=O)c1cccc(Cl)c1[C@]1(C)C(=O)N(Cc2ccc(OC)cc2OC)c2ccc(Cl)cc21,inactive,
CCN(Cc1cccc(S(=O)(=O)O)c1)c1ccc(C(=C2C=CC(=[N+](CC)Cc3cccc(S(=O)(=O)O)c3)C=C2)c2ccccc2S(=O)(=O)[O-])cc1,,5.36 µM (active)
CC[C@H](NC(=O)c1cc(F)ccc1NS(=O)(=O)c1cccc2cccnc12)c1ccccc1,inactive,
CN1C(=O)N(c2ccccc2Br)Cc2cnc(Nc3ccc4c(c3)OCC(CO)O4)nc21 (stereo not drawn),,12.5 µM (active)
CCCCCCCCOC(=O)c1cc(O)c(O)c(O)c1,,25.4 µM (active)

# Biological target: human AKT serine/threonine Kinase 1 (AKT1), AKT1 (gene 207) (UniProt P31749)
# Experiment: NVS_ENZ_hAKT1: NovaScreen (NVS) Enzymatic Assay for human AKT serine/threonine Kinase 1 (AKT1) (AID 2283138)
# Method in brief: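 Signal loss relative to DMSO, measured by fluorescence after electrophoretic separation of substrate and product, indicates inhibition of recombinant enzyme. Readings at 1 h; screening at 25 uM, follow-up curves up to 50 uM.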
# human AKT serine/threonine Kinase 1 (AKT1), AKT1 (gene 207), sequence (P31749 whole entry, looked up): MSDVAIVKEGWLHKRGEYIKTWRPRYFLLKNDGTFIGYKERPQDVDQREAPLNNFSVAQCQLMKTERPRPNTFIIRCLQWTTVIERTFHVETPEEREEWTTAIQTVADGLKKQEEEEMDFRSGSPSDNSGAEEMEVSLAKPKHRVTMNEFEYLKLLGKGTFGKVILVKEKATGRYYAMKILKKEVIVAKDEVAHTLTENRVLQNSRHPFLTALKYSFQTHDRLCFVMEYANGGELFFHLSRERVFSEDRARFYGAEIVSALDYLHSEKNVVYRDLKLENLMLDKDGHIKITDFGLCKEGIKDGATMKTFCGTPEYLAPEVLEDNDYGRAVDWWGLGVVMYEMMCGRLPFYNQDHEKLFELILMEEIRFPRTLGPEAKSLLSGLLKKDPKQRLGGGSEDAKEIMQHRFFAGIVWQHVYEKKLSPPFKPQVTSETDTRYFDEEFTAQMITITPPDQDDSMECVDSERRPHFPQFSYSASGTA
Structure (SMILES),outcome,AC50
CC(C)(O)c1ccc(CNC(=O)c2cccnc2Oc2ccc3nonc3c2)cc1,inactive,
CO[C@H]1/C=C/O[C@@]2(C)Oc3c(C)c(O)c4c(O)c(c(/C=N/N5CCN(C)CC5)c(O)c4c3C2=O)NC(=O)/C(C)=C\C=C\[C@H](C)[C@H](O)[C@@H](C)[C@@H](O)[C@@H](C)[C@H](OC(C)=O)[C@@H]1C,,25.1 µM (active)
c1ccc2ccccc2c1,inactive,
CC/C(=C(/CC)c1ccc(O)cc1)c1ccc(O)cc1,inactive,
O=CCCCC=O,,25 µM (active)
CCCCCCCCOC(=O)c1cc(O)c(O)c(O)c1,inactive,

# Biological target: human Beta-secretase (BACE), BACE1 (gene 23621) (UniProt P56817)
# Experiment: NVS_ENZ_hBACE: NovaScreen (NVS) Enzymatic Assay for human Beta-secretase (BACE) (AID 2283140);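 also: hits are inhibitors that reduce fluorescent substrate signal versus DMSO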
# Method in brief: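 Recombinant BACE1 (SF9 extract) incubated with compound and fluorescent substrate, 1 h. Plates carried positive and DMSO negative controls. Initial single dose 25 uM, duplicate; confirmation by concentration series.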
# human Beta-secretase (BACE), BACE1 (gene 23621), sequence (P56817 whole entry, looked up): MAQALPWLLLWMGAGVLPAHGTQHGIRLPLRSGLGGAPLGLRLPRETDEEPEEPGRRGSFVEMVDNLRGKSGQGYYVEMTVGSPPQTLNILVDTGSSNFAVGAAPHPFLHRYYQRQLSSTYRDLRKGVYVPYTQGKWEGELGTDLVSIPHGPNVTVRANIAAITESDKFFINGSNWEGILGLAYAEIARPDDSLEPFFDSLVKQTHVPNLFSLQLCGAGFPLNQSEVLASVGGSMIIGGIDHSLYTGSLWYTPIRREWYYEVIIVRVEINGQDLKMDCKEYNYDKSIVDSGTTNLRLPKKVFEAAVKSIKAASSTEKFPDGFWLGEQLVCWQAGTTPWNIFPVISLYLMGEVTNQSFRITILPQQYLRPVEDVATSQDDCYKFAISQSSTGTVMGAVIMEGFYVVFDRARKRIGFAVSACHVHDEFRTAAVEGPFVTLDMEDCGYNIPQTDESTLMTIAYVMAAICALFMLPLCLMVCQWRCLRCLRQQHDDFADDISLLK
Structure (SMILES),outcome,AC50
CO[C@H]1/C=C/O[C@@]2(C)Oc3c(C)c(O)c4c(O)c(c(/C=N/N5CCN(C)CC5)c(O)c4c3C2=O)NC(=O)/C(C)=C\C=C\[C@H](C)[C@H](O)[C@@H](C)[C@@H](O)[C@@H](C)[C@H](OC(C)=O)[C@@H]1C,inactive,
CN(C)c1ccc(C(=C2C=CC(=[N+](C)C)C=C2)c2ccc(N(C)C)cc2)cc1,,14 µM (active)
COc1cc(C(=O)NC2CCN(C)CC2)ccc1Nc1ncc2c(n1)N(C1CCCC1)CC(F)(F)C(=O)N2C,inactive,
CN(C)C(=O)C1(N2CCCCC2)CCN(CC[C@@]2(c3ccc(Cl)c(Cl)c3)CN(C(=O)c3ccccc3)CCO2)CC1,inactive,
O=C(Nc1ccc(Cl)cc1)Nc1ccc(Cl)c(Cl)c1,,16.3 µM (active)
CCN(Cc1cccc(S(=O)(=O)O)c1)c1ccc(C(=C2C=CC(=[N+](CC)Cc3cccc(S(=O)(=O)O)c3)C=C2)c2ccccc2S(=O)(=O)[O-])cc1,,14.8 µM (active)
OCCO,inactive,
NC(=O)c1nc(-c2cccc(-c3cc(F)ccc3OCC(F)(F)C(F)(F)F)c2)n[nH]1,inactive,
COc1ccc2cc(S(=O)(=O)N[C@H](CC(=O)N[C@H](Cc3ccc(CN4[C@H](C)CCC[C@@H]4C)cc3)C(=O)N(C)C(C)C)c3ccc4c(c3)OCO4)ccc2c1,inactive,
O=C(O)Cc1cc(I)c(Oc2ccc(O)c(I)c2)c(I)c1,inactive,
Cc1ccc(C(C)C)cc1,inactive,
NCc1cccc(C2CCN(C(=O)c3ccc(C#Cc4ccccc4F)o3)CC2)c1,,41.8 µM (active)
CC(C)(C)c1csc(-c2cc3cc(OCc4ccccc4CC(=O)O)ccc3o2)n1,,17.1 µM (active)
CCCCOC(=O)c1ccc(O)cc1,inactive,
CCOC(=O)O[C@H](C)OC(=O)c1ccc2c(c1)cc(C(=O)NC1CCN(C(C)C)CC1)n2Cc1cc(-c2ccc(Cl)s2)on1,,0.447 µM (active)
O=C(O)c1ccccc1-n1cc(C(=O)O)c(=O)c2cc(Nc3c(F)cc(F)cc3Cl)c(Cl)cc21,,5.43 µM (active)
CC(=O)N1CCN(c2ccc(OC[C@H]3CO[C@](Cn4ccnc4)(c4ccc(Cl)cc4Cl)O3)cc2)CC1,inactive,
CN(C[C@@H](CC[N+]12CCC(C3CCCCC3)(CC1)CC2)c1ccc(Cl)c(Cl)c1)C(=O)c1cc(C(F)(F)F)cc(C(F)(F)F)c1,,29.9 µM (active)

# Biological target: human Caspase 4 (CASP4), CASP4 (gene 837) (UniProt P49662)
# Experiment: NVS_ENZ_hCASP4: NovaScreen (NVS) Enzymatic Assay for human Caspase 4 (CASP4) (AID 2283143)
# Protocol: NVS_ENZ_hCASP4 is a biochemical, single-readout assay that uses extracted gene-proteins from E. coli in a cell-free assay. Measurements were taken 2 hours after chemical dosing in a 96-well plate.NVS_ENZ_hCASP4 is one of one assay component(s) measured or calculated from the NVS_ENZ_hCASP4 assay. It is designed to make measurements of enzyme activity, a form of enzyme reporter, as detected with fluorescence intensity signals by Fluorescence technology.Data from the assay component NVS_ENZ_hCASP4 was analyzed into 1 assay endpoint. This assay endpoint, NVS_ENZ_hCASP4, was analyzed in the positive analysis fitting direction relative to DMSO as the negative control and baseline of activity. Using a type of enzyme reporter, loss-of-signal activity can be used to understand changes in the enzymatic activity as they relate to the gene CASP4. Furthermore, this assay endpoint can be referred to as a primary readout, because this assay has produced multiple assay endpoints where this one serves a enzymatic activity function. To generalize the intended target to other relatable targets, this assay endpoint is annotated to the protease intended target family, where the subfamily is cysteine protease.
# Binding assays used specific radioligands (tritiated, iodinated) with non-radioactive competitive displacement ligands in agonist or antagonist protocols (as indicated) and various reference compounds and inhibitors to titrate specific binding to receptors and transporters. Most enzyme assays (CYPs, kinases, phosphatases, proteases, HDACs) used recombinant protein and specific substrates (fluorescence mostly, some colorimetric and radioactive) and inhibitors, followed by a biochemical separation of substrate and product. All assays for the biochemical HTS were initially run in duplicate at a single concentration (10 uM for CYP450 assays and 25 uM for all others). Assay-chemical combinations meeting a pre-defined threshold (e.g., 30% inhibition and other criteria defined below) were then run in singleton concentration-response format with maximum concentration of 20 uM for CYPs and 50 uM for all others. Each assay was run with positive and negative controls, and concurrent controls on every plate. The follow-up (secondary) screen tested active chemical-pairs in concentration series, as well as a few additional assays not tested in the primary screen, some selected negative inactives, and several cases re-run in the concentration series for confirmatory purposes.
# human Caspase 4 (CASP4), CASP4 (gene 837), sequence (P49662 whole entry, looked up): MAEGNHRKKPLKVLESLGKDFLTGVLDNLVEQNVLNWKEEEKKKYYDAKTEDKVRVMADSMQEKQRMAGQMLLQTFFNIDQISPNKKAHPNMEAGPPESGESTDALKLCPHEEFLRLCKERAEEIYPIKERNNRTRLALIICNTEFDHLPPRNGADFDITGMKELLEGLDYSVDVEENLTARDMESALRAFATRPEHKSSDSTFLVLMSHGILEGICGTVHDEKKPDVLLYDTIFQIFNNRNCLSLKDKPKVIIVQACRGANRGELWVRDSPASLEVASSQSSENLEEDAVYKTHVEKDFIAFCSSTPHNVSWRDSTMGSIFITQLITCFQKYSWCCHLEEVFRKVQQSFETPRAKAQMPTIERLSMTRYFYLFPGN
Structure (SMILES),outcome,AC50
CCN(CC)C(=O)c1cc(S(=O)(=O)Cc2ccccc2)c(N2CCC(c3ccccc3)CC2)cc1N(CC)CCN(C)C,inactive,
CCN(Cc1cccnc1)C(=O)c1cccc(Cl)c1[C@]1(C)C(=O)N(Cc2ccc(OC)cc2OC)c2ccc(Cl)cc21,inactive,
CCN(Cc1cccc(S(=O)(=O)O)c1)c1ccc(C(=C2C=CC(=[N+](CC)Cc3cccc(S(=O)(=O)O)c3)C=C2)c2ccccc2S(=O)(=O)[O-])cc1,,4.96 µM (active)
CCCCCCCCOC(=O)c1cc(O)c(O)c(O)c1,inactive,

# Biological target: CDK2 (gene 1017) (UniProt P24941)
# Experiment: NVS_ENZ_hCDK2: NovaScreen (NVS) Enzymatic Assay for human Cyclin-Cependent Kinase 2 (CDK2) (AID 2283144)
# Method in brief: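 Cell-free recombinant human CDK2 with fluorescent substrate, product separated by electrophoretic mobility shift; 1 hr read. Primary screen at 25 uM in duplicate, actives retested in concentration-response up to 50 uM; loss of signal versus DMSO.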
Structure (SMILES),outcome,AC50
COc1cc(C(=O)NC2CCN(C)CC2)ccc1Nc1ncc2c(n1)N(C1CCCC1)CC(F)(F)C(=O)N2C,inactive,
c1ccc2ccccc2c1,inactive,
Oc1ccc2ccccc2c1,inactive,
CN1C(=O)N(c2ccccc2Br)Cc2cnc(Nc3ccc4c(c3)OCC(CO)O4)nc21 (stereo not drawn),,11.7 µM (active)
Clc1cc(Cl)c2c(c1)N=C1CCCCCN1C2,inactive,

# Biological target: human Caspase 8 (CASP8), CASP8 (gene 841) (UniProt Q14790)
# Experiment: NVS_ENZ_hCASP8: NovaScreen (NVS) Enzymatic Assay for human Caspase 8 (CASP8) (AID 2283146)
# Method in brief: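 E. coli-expressed enzyme was used in a cell-free fluorogenic substrate assay read 1 h after dosing. Loss of signal was scored relative to DMSO, and the primary screen was run in duplicate at 25 uM.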
# human Caspase 8 (CASP8), CASP8 (gene 841), sequence (Q14790 whole entry, looked up): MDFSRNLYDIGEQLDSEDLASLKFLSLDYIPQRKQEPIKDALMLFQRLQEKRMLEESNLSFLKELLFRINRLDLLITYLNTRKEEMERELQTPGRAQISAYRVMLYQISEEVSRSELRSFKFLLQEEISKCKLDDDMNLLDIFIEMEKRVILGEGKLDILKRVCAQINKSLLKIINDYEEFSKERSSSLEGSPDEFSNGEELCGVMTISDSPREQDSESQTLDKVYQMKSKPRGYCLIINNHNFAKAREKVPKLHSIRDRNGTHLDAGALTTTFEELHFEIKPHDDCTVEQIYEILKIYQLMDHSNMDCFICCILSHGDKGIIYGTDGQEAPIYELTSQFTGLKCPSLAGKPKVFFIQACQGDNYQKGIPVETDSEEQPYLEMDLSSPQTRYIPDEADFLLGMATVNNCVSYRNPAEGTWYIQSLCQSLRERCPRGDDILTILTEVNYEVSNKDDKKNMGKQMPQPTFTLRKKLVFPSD
Structure (SMILES),AC50,outcome
CO[C@H]1/C=C/O[C@@]2(C)Oc3c(C)c(O)c4c(O)c(c(/C=N/N5CCN(C)CC5)c(O)c4c3C2=O)NC(=O)/C(C)=C\C=C\[C@H](C)[C@H](O)[C@@H](C)[C@@H](O)[C@@H](C)[C@H](OC(C)=O)[C@@H]1C,6.48 µM (active),
CCN(Cc1cccc(S(=O)(=O)O)c1)c1ccc(C(=C2C=CC(=[N+](CC)Cc3cccc(S(=O)(=O)O)c3)C=C2)c2ccccc2S(=O)(=O)[O-])cc1,,inactive
CC/C(=C(/CC)c1ccc(O)cc1)c1ccc(O)cc1,,inactive
CCCCCCCCOc1ccc(C(=O)c2ccccc2)c(O)c1,,inactive
CCCCCCCCCCCC[N+](C)(C)C,,inactive
